# Screens deposited in PubChem BioAssay by several laboratories.
# MT1-MMP txn act = activates MT1-MMP transcription | HT1080 MT1-MMP promoter luciferase reporter, luminescence, overnight; hits give high values | activation factor at 10 µM | 0.16% of 86,000 active;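 active = activation factor of at least 2 for MT1-MMP transcription at 10 µM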
# Calb biofilm kill = kills Candida albicans biofilms; C. albicans biofilm + clotrimazole, Alamar Blue; inhibition, % at 6 µM; 0.14% of 85,000 active; AID 834;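 active = inhibition above 20%; inactive = inhibition below 20%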;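 note: preformed 24 hr biofilms exposed to compound for 48 hr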
# ERb coact inh = blocks coactivator binding to human estrogen receptor beta | Q92731 | TR-FRET ER-beta LBD / SRC1-Cy5 peptide binding; receptor agonist-loaded with 1 µM estradiol | inhibition, % at 25.6 µM | 1.3% of 86,000 active | AID 633;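 active = compounds whose percent inhibition of the receptor-coactivator binding signal exceeds about 50% in the single-dose screen, limit read from the data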
# EphB4 ephrin blk = blocks human EphB4 binding to ephrin-B2; P54760; EphB4 LBD / TNYL-RAW-Alexa532 peptide, fluorescence polarization; inhibition, % at 7 µM; 0.15% of 97,000 active;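 active = inhibition above the screen-wide mean inhibition plus 3 SD, cut at about 15% in these data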
# ERa coact pot = ER-alpha (human) coactivator binding potentiation; TR-FRET ERalpha-LBD/SRC-Cy5 coactivator binding, 2 h; 100 = basal binding, no effect; coactivator binding (% of control), % at 25.6 µM; 1.3% of 86,000 active; AID 639; in the data active = activity above about 200%;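 note: binding measured in presence of low estradiol as agonist stimulus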
# Target sequence (P03372 whole entry, looked up, the tested form may be a part): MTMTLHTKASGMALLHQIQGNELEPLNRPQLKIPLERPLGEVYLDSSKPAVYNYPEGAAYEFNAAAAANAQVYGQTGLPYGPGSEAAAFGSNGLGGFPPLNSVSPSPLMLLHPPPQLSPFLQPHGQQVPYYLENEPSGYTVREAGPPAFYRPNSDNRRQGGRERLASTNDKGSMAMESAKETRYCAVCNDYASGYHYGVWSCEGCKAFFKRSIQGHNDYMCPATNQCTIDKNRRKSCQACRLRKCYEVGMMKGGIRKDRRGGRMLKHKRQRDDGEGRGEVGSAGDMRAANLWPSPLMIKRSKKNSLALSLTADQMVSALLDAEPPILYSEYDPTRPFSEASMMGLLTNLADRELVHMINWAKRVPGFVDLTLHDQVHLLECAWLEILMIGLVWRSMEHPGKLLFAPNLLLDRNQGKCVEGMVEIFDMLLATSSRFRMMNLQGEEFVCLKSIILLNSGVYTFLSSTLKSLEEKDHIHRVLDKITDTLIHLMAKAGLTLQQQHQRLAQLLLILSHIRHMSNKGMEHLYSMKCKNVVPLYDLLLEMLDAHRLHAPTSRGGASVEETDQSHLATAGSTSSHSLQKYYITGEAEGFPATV
# ERa coact inh = blocks coactivator binding to human estrogen receptor alpha. TR-FRET ER-alpha LBD / SRC-1 peptide, estradiol-bound. inhibition, % at 25.6 µM. 1.7% of 86,000 active; in the data active = inhibition above about 50%
# A number is an active result; . = inactive; / = no result given; [ ] = dose if it differs, or a comment. Compounds with a hit are over-represented: about 3.2% of the library has one in this group of screens.
SMILES,MT1-MMP txn act,Calb biofilm kill,ERb coact inh,EphB4 ephrin blk,ERa coact pot,ERa coact inh
COC(=O)[C@@]1(Cc2ccccc2)[C@H]2c3cc(C(=O)N4CCCC4)n(C)c3C[C@H]2CN1C(=O)c1ccccc1,.,/,/,/,/,/
N#CCCn1c(SCC(=O)c2c[nH]c3ccccc23)nc2ccccc21,.,.,.,.,.,.
Cc1ccc(-c2ccc(C(=O)O)[nH]2)cc1,.,.,.,16,.,.
COc1ccccc1NC(=O)NC(N)=O,.,.,74.2,.,.,.
C/C(N)=C(/C#N)C(=O)CSc1nnnn1-c1ccccc1,.,.,90[fluorescence artefact?],.,.,85[fluorescence artefact?]
Cc1ccccc1C(=O)Nc1ccccc1,.,.,.,.,.,.
CCOC(=O)C1=C(O)/C(=C/c2ccc(CNC(=O)C(=O)Nc3ccc(C)cc3)o2)N=C1C,.,.,.,.,.,55.0[fluorescence artefact?]
Cc1ccc(C(=O)CN2CCC(NC(=O)C3CCCCC3)CC2)cc1,.,.,.,.,604.7[fluorescence artefact?],.
c1cc(-c2nc3ccccc3o2)nc(-c2nc3ccccc3o2)c1,.,.,.,/,248,.
COc1ccc(NC(=O)C2CCCN2c2ccc(OC)c(OC)c2)cc1OC (stereo not drawn),.,.,.,/,.,.
CCOC(=O)c1ccc(NC(=O)N2CCN(CCc3ccccc3)CC2)cc1,.,.,.,.,.,.
COc1ccccc1OCc1nc(Cc2ccc(Cl)cc2)no1,.,.,.,.,.,.
O=C(COC(=O)c1ccco1)Nc1ccc(Br)cc1,.,.,.,.,.,.
CCOc1ccc(-c2nc(N)nc(C)c2-c2ccc(OC)c(OC)c2)c(O)c1,.,.,.,.,.,.
CCn1cc([N+](=O)[O-])c(C(=O)N2N=C(c3ccc4ccccc4c3)CC2c2cc(Br)ccc2O)n1 (stereo not drawn),.,.,51.0[fluorescence artefact?],.,.,.
O=C(/C=C1\NC2(CCCC2)Cc2ccccc21)N1CCOCC1,.,.,83[fluorescence artefact?],.,.,.
COC(=O)[C@@]1(Cc2ccccc2)[C@H]2c3cc(C(=O)N(C)C)n(C[C@H](O)CO)c3C[C@H]2CN1C(=O)c1ccccc1,.,/,/,/,/,/
COc1cc(C(c2sc3nc(C)nn3c2O)N2CCOCC2)cc(OC)c1OC (stereo not drawn),.,/,/,.,/,/
C1=CC2c3ccccc3NC(c3ccncc3)C2C1 (stereo not drawn),.,.,.,.,.,.
Nc1c(S(=O)(=O)c2cccs2)c2nc3ccccc3nc2n1Cc1ccccc1,.,.,.,.,206,.
CCCCCOc1ccccc1C(=O)NCC(=O)O,.,.,79[fluorescence artefact?],.,.,.
Cc1ccc(C)c(OCC(=O)Nc2nonc2NC(=O)COc2cc(C)ccc2C)c1,.,.,.,.,.,63[fluorescence artefact?]
Cc1nc(NC2=NCN(Cc3cccnc3)CN2)nc2c(C)cccc12,.,.,.,/,.,.
COc1cccc(NC2SC(=O)N(c3ccccc3)C2=O)c1 (stereo not drawn),.,.,.,/,203.6,.
CSc1nnc(-c2sc3cc(C(F)(F)F)cnc3c2-c2ccccn2)n1C,.,.,.,.,347[fluorescence artefact?],.
SMILES,MT1-MMP txn act,Calb biofilm kill,ERb coact inh,EphB4 ephrin blk,ERa coact pot,ERa coact inh
O=C(CSCC(=O)NCc1ccco1)NCc1ccco1,.,.,.,.,.,.
CCC(c1nnnn1Cc1ccc2c(c1)OCO2)N1CCN(c2ccc(F)cc2)CC1 (stereo not drawn),.,.,79[fluorescence artefact?],.,.,.
CN(C)c1ccc(C(=O)Nc2nnc(-c3ccc(Cl)cc3)o2)cc1,.,.,56[fluorescence artefact?],/,.,64[fluorescence artefact?]
Cc1nc(N)sc1-c1csc(Nc2ccccc2)n1,2.3,.,.,.,.,.
Cn1c(=O)[nH]c(=O)c2c1nc(N1CCOCC1)n2CCSc1nc2ccccc2[nH]1,.,.,.,.,.,.
COC(=O)c1ccc2c(=O)n(CCCCCC(=O)NCc3ccccc3)c(=O)[nH]c2c1,.,.,52.4[fluorescence artefact?],.,.,84.7[fluorescence artefact?]
C[C@@](Cc1ccc(O)c(O)c1)(NN)C(=O)O,.,/,/,/,/,/
COC(=O)CCCCCN1C(=O)NC(CC2CC2)C(C(=O)OCc2ccccc2)=C1C (stereo not drawn),.,/,/,/,/,/
N#C/C(=C/c1ccc(N2CCCC2)c([N+](=O)[O-])c1)c1nc2ccccc2[nH]1,/,/,/,.,/,/
CCOc1ccc(-c2nnc3sc(-c4ccccc4OC)nn23)cc1,.,.,.,.,941[fluorescence artefact?],.
CCOC(=O)C1CCC2(CC1)C(C#N)=C(N)Oc1n[nH]c(C)c12 (stereo not drawn),.,.,.,.,.,.
CCCCCn1c(=O)[nH]c2cc(C(=O)NCc3ccc4c(c3)OCO4)ccc2c1=O,.,.,.,.,.,60.5[fluorescence artefact?]
O=C(NCCc1ccccc1)C1CCCN1C(=O)Nc1ccc(F)cc1 (stereo not drawn),.,.,.,/,.,.
O=C(Cn1c(=O)oc2ccccc21)Nc1ccc(S(=O)(=O)N2CCCCC2)cc1,.,.,.,.,.,62.6[fluorescence artefact?]
CC(C)(C)C(=O)CNS(=O)(=O)c1ccc(S(=O)(=O)NC2CCCC2)cc1,.,.,.,.,283.5[fluorescence artefact?],.
COc1ccc(S(=O)(=O)NC(C(C)C)C(C)C)cc1OC,.,.,.,.,.,.
CN1CCN(C(c2cccnc2)c2ccc3cccnc3c2O)CC1 (stereo not drawn),.,.,60[fluorescence artefact?],.,.,78[fluorescence artefact?]
COc1ccccc1C(=O)Nc1nnc(-c2ccco2)s1,.,.,.,.,242.1,.
CCOC(=O)c1c(NC(=O)C2CCCO2)sc(C(=O)OC(C)(C)C)c1C (stereo not drawn),.,.,.,.,.,.
COc1ccc(CCn2c(=N)c(C(=O)NCc3ccco3)cc3c(=O)n4ccccc4nc32)cc1OC,.,.,.,/,.,.
CCOC(=O)CNC(=O)C(Cc1ccccc1)NS(=O)(=O)c1ccc2c(c1)CCC(=O)N2 (stereo not drawn),.,/,86,.,.,.
Cc1ccccc1C(=O)Nc1cccc(NC(=O)c2ccc(-c3ccc(Br)cc3)o2)c1,.,.,.,.,.,79[fluorescence artefact?]
O=C(Nc1ccn(C2CC(OC(=O)c3ccccc3)C(CO)O2)c(=O)n1)c1ccccc1 (stereo not drawn),.,/,.,.,507[fluorescence artefact?],.
O=C(Cn1c(=O)oc2cc(S(=O)(=O)N3CCCC3)ccc21)Nc1cccc(C(F)(F)F)c1,.,.,.,.,233.8[fluorescence artefact?],60.3[fluorescence artefact?]
CCc1nc2oc3ccccc3c(=O)c2c(=O)n1-c1ccccc1,.,.,.,.,.,.
COc1cc(C)nc(N2CCCC(C(=O)Nc3cccc(Cl)c3Cl)C2)n1 (stereo not drawn),.,.,.,.,.,.
Cc1nc2c(Br)c3nc(C(F)(F)F)[nH]c3c(Br)c2[nH]1,.,.,73.7[fluorescence artefact?],.,.,.
C=CCn1c(CCNC(=O)c2cccs2)nnc1SCC(=O)Nc1cccc(F)c1,.,.,.,.,.,.
COC(=O)[C@@]1(Cc2ccc(OC)cc2)[C@H]2c3cc(C(=O)N(C)C)n(CCSCCO)c3C[C@H]2CN1C(=O)c1ccccc1,.,/,/,/,/,/
